Screens as filed in PubChem BioAssay.
Only some compounds are listed: those with a hit (about 7.9% of all), similar ones and a draw of the others.
LASV entry inh = Lassa virus entry inhibition | Lassa virus pseudotype entry inhibition, cell reporter | Potency, µM (doses to about 37.9 µM), inactives show top-dose activity change, negative = inhibition, usual class: inhibitors | 300,000 compounds, 1.2% hits | AID 540256; calls by dose curve; tested in HEK293 cells; further: potency means the concentration at half of the fitted maximal effect; nearly all actives have a fitted effect of over 50% in size
HCV inhibitor = HCV inhibition; Huh7.5.1 HCVcc-Cre infection, luciferase reporter, 44 h; Potency, µM (titrated, usually from 41.8 µM), for inactives: at the highest dose activity change, negative = inhibition, actives largely listed as inhibitors; 340,000 compounds, 3.4% hits; active means well fitted inhibition curve with a large enough effect; inconclusive means small, poorly fitted or top-dose-only effect, or another doubt; inactive means no such curve, though single readings can be large or run the other way; further: potency means the concentration at half of the fitted maximal effect
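Compounds are dispensed onto cells plated 4 h earlier at 1,000 per well, with HCVcc-Cre virus (about 0.5 moi) added next. Following 44 h of culture, luminescent signal is measured for 15 sec after 15 min with substrate at room temperature.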
MARV entry inh = Marburg virus entry inhibition. 300,000 compounds, 1.8% hits. AID 540276. Potency, µM (highest dose often 37.8 µM), for inactives: at the highest dose activity change, negative = inhibition, hits mostly inhibitors. Marburg virus pseudotyped entry inhibition, cell reporter; calls by dose curve; tested in HEK293 cells; further: potency means the concentration at half of the fitted maximal effect
HCMV inh = human cytomegalovirus inhibition; activity change, negative = inhibition, % at 57.5 µM; 410,000 compounds, 4.5% hits; AID 1259415; HFF cells, HCMV-luciferase reporter, 72 h; hits give low values; in the data active means activity change below about -60%; inconclusive means no clear call, values can overlap the other calls; inactive means above about -39%
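Compounds were evaluated in HFFs infected with an HCMV luciferase reporter virus (MOI 1 PFU/cell). Luciferase in lysates collected 72 h post infection served as the replication measure.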
FMDV inh = foot and mouth disease virus antiviral activity; FMDV antiviral cell-based qHTS; Potency, µM (doses to about 57.9 µM), without a hit: at the top dose activity change, negative = inhibition, most hits filed as inhibitors; 410,000 compounds, 1.2% hits; AID 1159524; calls by dose curve; tested in HEK293T cells; further: read-out not given here; potency means the concentration at half of the fitted maximal effect; nearly all actives have a fitted effect of over 45% in size
An asterisk follows results filed as active; ? = inconclusive; . = no result given; ! = not active in a repeat; [ ] = another dose, or the depositor's remark. On the % scale 0 is the no-effect control and ±100 the full control effect.

SMILES	LASV entry inh	HCV inhibitor	MARV entry inh	HCMV inh	FMDV inh
Cc1cc(C)c(-c2csc(-c3cc4ccccc4oc3=O)n2)cc1C	-5.7%[46.1 µM]	.	-14.9%[46.1 µM]	6.9	3.1%
CC(C)(C(=O)Nc1ccccc1)n1cc(NC(=O)c2ccc3ccccc3n2)cn1	.	.	.	59.2	.
Cc1ccc(NC(=O)c2ccc(NCCN)c([N+](=O)[O-])c2)cc1Cl	13.9%	14.1µM*	?	-81.7*	11.7%
COc1ccc(OC(C)C(=O)N(C)Cc2nc(-c3ccc(C)cc3)no2)cc1 (stereo not given)	.	14.1µM*	-0.8%[46.1 µM]	-32.3	?
CCOC(=O)c1[nH]c2ccccc2c1NC(=O)c1ccc(S(=O)(=O)N2CCCC2)cc1	-11.4%	-7.9%[8.37 µM]	-27.8%	96.4	-27.7%
Cc1cc2oc(=O)cc(CN3CCN(c4ccc(Cl)c(Cl)c4)CC3)c2cc1Cl	.	.	.	8.4	-11.6%
O=C1C(=O)N(CCN2CCOCC2)C(c2ccncc2)/C1=C(/O)c1ccc2c(c1)OCO2 (stereo not given)	21.7%	0.9%	3.2%	12.3	10.1%
Cc1cccc(Nc2n[nH]c(C)c2[N+](=O)[O-])c1	?	-21.5%	12.6µM*	87.9	22.5%
O=C(NCc1ccccc1)C1=C[C@@H](c2csc3ccccc23)C[C@@H](OCc2ccc(CO)cc2)O1	.	?	.	-97.9*	2.8%
Brc1ccc2c(c1)-n1c(nc3ccccc31)CN2	.	.	.	-35.9	.
N#C/C(=C(/O)COC(=O)c1ccc(O)cc1)c1nc2ccccc2[nH]1	.	9.4%	.	-1.5	2.0%
CCN(CC)C(=O)[C@H]1C[C@H](CC(=O)NCCCN(C)C)C(=O)N2CCc3c([nH]c4cc(-c5ccco5)ccc34)[C@]12C	.	?	.	-14.4	-6.1%
O=C(NCCNC(=O)c1cccnc1)c1cccnc1	.	.	.	.	-12.8%
Cc1ccc(N(C)S(=O)(=O)c2cccc(C(=O)N(C)Cc3cnn(-c4ccccc4)c3)c2)cc1	?	?	?	-66.7*	?
COc1ccc(Cl)cc1C(=O)C1CCCN(Cc2cnc(N3CCOCC3)s2)C1 (stereo not given)	-16.6%	?	?	?	?
CCCC[C@H](CCC(=O)Nc1ccc(C(=O)OCC)cc1)C(=O)O	.	.	2.5%	.	.
O=C(CSc1nc(=O)n(Cc2cccnc2)c2c1CCC2)Nc1cccc(Cl)c1	?	.	.	13.6	0.0%
COc1cc2c(cc1OC)C(C)N(C(=O)C(NC(=O)c1ccccc1)C(C)C)CC2 (stereo not given)	-29.8%	?	0.5%[46.1 µM]	64.7	-9.6%
CCc1ccc(N(C(=O)c2csnn2)C(C(=O)NC2CCCC2)c2cccnc2)cc1 (stereo not given)	?	19.5%	?	?	-2.4%
Cc1ccc2nsnc2c1S(=O)(=O)N1CCN(Cc2ccc3c(c2)OCO3)CC1	-2.4%	22.4µM*!	-1.9%	-28.5	.
COc1ccc(CNS(=O)(=O)c2ccc3c(c2)N(C(C)=O)CC(C)S3)cc1 (stereo not given)	?	?	?	-91.2*	?
CC1=C[C@@H](c2ccccc2)n2nc(N3C(=O)[C@H]4CC=CC[C@@H]4C3=O)nc2N1	.	.	-4.2%	.	.
O=C(N/N=C/c1cc([N+](=O)[O-])ccc1O)c1cccc2cc[nH]c12	.	?	.	-80.3*	-33.5%
CCCCOc1ccc(S(=O)(=O)Nc2cc(OC)ccc2OC)cc1	-26.7%	10µM*	?	?	.
CCOC(=O)CN1C(=O)[C@]2(OCCC=C[C@@H]2C)c2ccccc21	.	.	1.2%[14.2 µM]	.	.
SMILES	LASV entry inh	HCV inhibitor	MARV entry inh	HCMV inh	FMDV inh
COc1ccc(NC(=O)C2CCC2)cc1S(=O)(=O)N1CCOCC1	.	-1.7%	.	41.6	-5.1%
Cc1noc(NS(=O)(=O)c2ccc(NC(=O)Cc3ccc([N+](=O)[O-])cc3)cc2)c1C	7.5%[46.1 µM]	4.4%	11.2%[46.1 µM]	23.6	6.4%
O=C(Cn1cnc2c(nnn2-c2ccc(F)cc2)c1=O)NCC1CCCO1 (stereo not given)	1.5%	-1.5%	?	50.7	-20.1%
O=C(COc1ccccc1-c1ccccc1)N/N=C/c1ccc2ccccc2c1	1.78µM*	?	?	-100.3*	-11.9%
COC(=O)c1cc(-c2ccccc2)sc1NC(=O)CN1C(=O)c2ccccc2C1=O	2.9%	?	-0.8%	-64.1*	2.3%
COCCNC(=O)CSc1nc2ccccc2nc1Cc1ccc(C)cc1	4.5%[46.1 µM]	.	.	-2.6	-13.4%
CCc1ccccc1NC(=O)c1ccc2c(O)c(S(=O)(=O)c3ccccc3)c(=O)[nH]c2c1	-0.1%[46.1 µM]	.	.	-5.2	8.8%
COc1ccc(C(=O)Nc2oc(-c3ccccc3)c(-c3ccccc3)c2C#N)cc1OC	-22.9%	11.2µM*	-0.5%	11.9	.
CCC(C)c1ccc(OCc2ccc(C(=O)O)o2)cc1 (stereo not given)	?	19.7%	?	127.3	11.2µM*
Cc1nc2ccccc2n1CC(=O)NN	.	-8.8%	.	?	-12.4%
CCOC(=O)c1c(C)nc2sc(C(=O)Nc3ccccc3)c(N)c2c1-c1ccc(OC)cc1	8.91µM*	6.31µM*	?	.	0.0%
CCCOc1ccccc1/C=C1\SC(N)=NC1=O	3.8%[46.1 µM]	12.7%	20.0%[46.1 µM]	-63.5*	-10.3%
Cc1nc2c(C(=O)NCc3ccco3)cnn2c(C)c1Cc1ccc(F)cc1Cl	-11.2%	12.6µM*	?	-1.2	?
CC(C)COc1cccc(C(=O)Nc2ccc(-c3nc4ncccc4o3)cc2)c1	-14.6%[46.1 µM]	.	.	7.4	-16.8%
O=c1c(-c2ccc(F)c(F)c2)nc2cncnc2n1Cc1ccc(F)cc1	.	.	.	.	-24.0%
Cc1ccc(-c2cc(=O)c3cc(C)ccc3[nH]2)cc1	14.6µM*	?	8.2µM*	0.5	-44.6%
CC1CCCC(C)N1C(=C(Cl)Cl)C(=C1SCCS1)[N+](=O)[O-] (stereo not given)	-4.8%	?	?	-69.0*	59.2%
Cc1[nH]c2ccccc2c1/C=N/NC(=O)c1cccc([N+](=O)[O-])c1	1.5%	-29.5%	7.8%[46.1 µM]	-61.4*	-11.4%
Cc1ccc(NC(=S)NCCc2ccc(F)cc2)c(C)c1	13.3%	2.1%	?	?	11.7%
C=C(C)c1cccc(C(C)(C)NC(=O)Nc2nnc(C(C)C)s2)c1	.	?	.	-101.4*	?
O=C(Nc1ccc(Cl)cc1)OC[C@@H]1CSCCS(=O)(=O)N1	?	.	.	5.5	.
Oc1ccc(NC(=S)N=Nc2c(O)[nH]c3ccc(Br)cc23)cc1	11.2µM*	-13.8%	?	-91.2*	-18.8%
O=S(=O)(CCc1nc2ccccc2[nH]1)c1ccc(Cl)cc1	1.6%	1.8%	-9.1%	-60.7*	-6.0%
O=C(CCN1C(=O)/C(=C/c2ccccc2Cl)SC1=S)N1CCOCC1	?	5.62µM*	?	-37.6	-6.5%
Cc1ccc(NC(=S)N=Nc2c(O)n(C)c3ccc(S(=O)(=O)N4CCOCC4)cc23)cc1	?	?	-12.2%	-77.3*	4.3%
CCN(CC(=O)Nc1ccccc1OC)C(=O)c1ccc2[nH]c3c(c2c1)CC(C)CC3 (stereo not given)	.	10µM*	.	-5.6	?
COc1ccc(CC(=O)N(Cc2nc(-c3ccc(C)cc3)no2)C(C)C)cc1	1.4%[46.1 µM]	.	-29.1%[46.1 µM]	-21.5	-17.8%
COc1ccc(-c2cc(N)n(S(=O)(=O)c3c(F)c(F)c(F)c(F)c3F)n2)cc1OC	?	?	2.31µM*	-102.3*	?
